The text below walks through data of PubChem BioAssay AID1117306 (National Center for Advancing Translational Sciences (NCATS), 2015).

By AC50 is commonly meant the concentration giving half of the maximal activity seen.

Active and inactive are the calls of the source. Calls come from the whole dose curve.

For the test the following is noted: Ebola virus entry assay, blue channel imaging.
As to `C[C@@H]1O[C@@H](O[C@H]2CC[C@@]3(C)[C@H](CC[C@@H]4[C@H]3C[C@@H](O)[C@]3(C)[C@@H](C5=CC(=O)OC5)CC[C@]43O)C2)C[C@H](O)[C@@H]1O[C@H]1C[C@H](O)[C@H](O[C@H]2C[C@H](O)[C@@H](O)[C@@H](C)O2)[C@H](C)O1` (stereo in doubt), the compound was classed as inactive.

For `COC1=CC(=O)C[C@@H](C)[C@]12Oc1c(Cl)c(OC)cc(OC)c1C2=O`, the outcome was inactive.

Take `CN(C)CCOc1ccc(/C(=C(/CCCl)c2ccccc2)c2ccccc2)cc1`: the concentration at half-maximal activity (AC50) was 1.37 µM (active).

With `COC(=O)Nc1nc2ccc(C(=O)c3cccs3)cc2[nH]1`, the AC50 is 0.611 µM (active).

`CC[C@]1(O)C[C@@H]2CN(CCc3c([nH]c4ccccc34)[C@@](C(=O)OC)(c3cc4c(cc3OC)N(C)[C@H]3[C@@](O)(C(=O)OC)[C@H](OC(C)=O)[C@]5(CC)C=CCN6CC[C@]43[C@@H]65)C2)C1`: the AC50 was 0.137 µM (active).

On to `COC(=O)Nc1nc2ccc(C(=O)c3ccccc3)cc2[nH]1`, for which the result was inactive.

As for `CC[C@]1(O)C[C@H]2CN(CCc3c([nH]c4ccccc34)[C@@](C(=O)OC)(c3cc4c(cc3OC)N(C=O)[C@H]3[C@@](O)(C(=O)OC)[C@H](OC(C)=O)[C@]5(CC)C=CCN6CC[C@]43[C@@H]65)C2)C1`, the half-maximal activity concentration (AC50) is 0.153 µM (active).

`CO[C@H]1C[C@@H]2CC[C@@H](C)[C@@](O)(O2)C(=O)C(=O)N2CCCC[C@@H]2C(=O)O[C@H]([C@@H](C)C[C@@H]2CC[C@H](O)[C@H](OC)C2)CC(=O)[C@H](C)C=C(C)[C@@H](O)[C@@H](OC)C(=O)[C@H](C)C[C@H](C)C=CC=CC=C1C`: the compound was called inactive.

`CO[C@H]1C[C@@H]2CC[C@@H](C)[C@@](O)(O2)C(=O)C(=O)N2CCCC[C@@H]2C(=O)O[C@H]([C@H](C)C[C@@H]2CC[C@H](OCCO)[C@H](OC)C2)CC(=O)[C@H](C)C=C(C)[C@@H](O)[C@@H](OC)C(=O)[C@H](C)C[C@H](C)C=CC=CC=C1C`: the compound was called inactive.

`Cc1nnc(C(C)C)n1C1C[C@H]2CC[C@@H](C1)N2CC[C@H](NC(=O)C1CCC(F)(F)CC1)c1ccccc1` (stereo not given in full): the call was inactive.

For `CCC1=C[C@@H]2CN(C1)Cc1c([nH]c3ccccc13)[C@@](C(=O)OC)(c1cc3c(cc1OC)N(C)[C@H]1[C@@](O)(C(=O)OC)[C@H](OC(C)=O)[C@]4(CC)C=CCN5CC[C@]31[C@@H]54)C2`, the AC50 was 0.153 µM (active).

On to `CCCCc1oc2ccc(NS(C)(=O)=O)cc2c1C(=O)c1ccc(OCCCN(CCCC)CCCC)cc1`, for which the AC50 is 4.85 µM (active).

With `CCCNCC(O)COc1ccccc1C(=O)CCc1ccccc1` (stereo not given), the AC50 was 9.68 µM (active).

Turning to `CCN(CC)CCNC(=O)c1c(C)[nH]c(/C=C2\C(=O)Nc3ccc(F)cc32)c1C`, the AC50 was 3.06 µM (active).

As to `COc1cccc2c1C(=O)c1c(O)c3c(c(O)c1C2=O)C[C@@](O)(C(C)=O)C[C@H]3O[C@H]1C[C@H](N)[C@H](O)[C@H](C)O1`, the AC50 is 3.43 µM (active).

Consider `CCCSc1ccc2nc(NC(=O)OC)[nH]c2c1`, for which the call was inactive.

`CC[C@H]1OC(=O)[C@H](C)[C@@H](O[C@H]2C[C@@](C)(OC)[C@@H](O)[C@H](C)O2)[C@H](C)[C@@H](O[C@@H]2O[C@H](C)C[C@H](N(C)C)[C@@H]2O)[C@](C)(O)C[C@@H](C)CN(C)[C@H](C)[C@@H](O)[C@]1(C)O`: the concentration at half-maximal activity (AC50) was 4.32 µM (active).

For `CN1CCN(CCCN2c3ccccc3Sc3ccc(C(F)(F)F)cc32)CC1`, the AC50 was 9.68 µM (active).

As for `CC[C@H]1OC(=O)[C@H](C)[C@@H](O[C@H]2C[C@@](C)(OC)[C@@H](O)[C@H](C)O2)C(C)[C@@H](O[C@@H]2O[C@H](C)C[C@H](N(C)C)[C@@H]2O)[C@](C)(OC)C[C@@H](C)C(=O)[C@H](C)[C@@H](O)[C@]1(C)O` (stereo not given in full), the half-maximal activity concentration (AC50) is 6.85 µM (active).

For `NCCCC(O)(P(=O)(O)O)P(=O)(O)O`, the call was inactive.
